Measurements reported in the supplement of paper PMC3334620.
Whole data set: some 33,000 sequences, median “E-score (-0.5 to 0.5)” near -0.016, cut for the highest 2% near 0.32. The entries come from a sample that favours the highest values as a whole.

Molecular target: T1, Stp1 (UniProt B3LFK1)
T1 sequence: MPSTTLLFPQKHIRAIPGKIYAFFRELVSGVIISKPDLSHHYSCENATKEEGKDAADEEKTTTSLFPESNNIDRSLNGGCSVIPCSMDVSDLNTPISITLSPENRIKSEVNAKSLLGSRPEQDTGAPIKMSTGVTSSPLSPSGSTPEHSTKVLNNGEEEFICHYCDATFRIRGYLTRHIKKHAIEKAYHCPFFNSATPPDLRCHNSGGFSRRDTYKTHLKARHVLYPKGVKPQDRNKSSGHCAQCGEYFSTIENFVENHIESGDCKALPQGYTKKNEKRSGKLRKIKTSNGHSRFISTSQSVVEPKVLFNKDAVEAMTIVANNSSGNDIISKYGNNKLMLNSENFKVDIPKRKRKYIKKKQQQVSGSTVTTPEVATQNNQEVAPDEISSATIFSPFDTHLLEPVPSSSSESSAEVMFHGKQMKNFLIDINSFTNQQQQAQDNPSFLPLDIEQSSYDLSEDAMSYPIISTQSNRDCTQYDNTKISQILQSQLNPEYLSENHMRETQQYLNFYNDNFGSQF
Test: PBM E-score (8-mer binding enrichment) (E-score (-0.5 to 0.5)); higher = stronger / more preferred TF binding
Conditions: protein concentration: 200 nM; construct: GST-full length
Outline: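 E-scores (a modified Wilcoxon-Mann-Whitney statistic) were assigned by the Universal PBM Analysis Suite to every ungapped eight-base word pooled with its reverse complement. The input came from universal all-10-mer Agilent arrays made double-stranded by primer extension and probed with GST-tagged yeast transcription factors at about 100-200 nM. Fluorescent anti-GST detected bound protein, and masliner normalised the scans.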

Sequence | PBM E-score
CACCTCAA | 0.0958
AGCTACCG | -0.16
CGGCGTAC | 0.36
AAGTGCCA | 0.163
CACTTAGC | 0.0853
CGCGGCTA | 0.397
TATGGCGA | 0.0899
CCGGCACG | 0.27
CATCGCCA | 0.0899
TGGCGCCA | 0.26
AACTTGGA | 0.0205
AACGGCCT | 0.151
AGGTACCC | -0.414
CCGCCCTA | -0.041
CAAAGCCG | 0.316
CACGGGGG | -0.208
CTTTTAGA | 0.0884
GGCGCCAC | 0.384
CTCACAAA | 0.109
CGCGCCCC | 0.209
CGGCGCAC | 0.409
AAAACATG | -0.00948
CAACGGTA | -0.266
ATGGCGCA | 0.0846
GGGCACCA | 0.056

Sequence | PBM E-score
GGTGGTTA | 0.00324
ACATTCAC | -0.0143
AACAGAGC | 0.00906
GCCGCTTA | 0.39
CATGCAAA | 0.112
GCGGCCGA | 0.139
CTAATGCC | 0.221
CGCGCGGA | 0.256
ATGAGGAA | -0.0278
CCCGCATA | 0.21
AGTGGGTG | -0.0322
CCATACGC | 0.0591
AGGCGACA | 0.197
CCGAGCCG | 0.334
CGCCGCAA | 0.421
AAAAGAAG | 0.19
GTCAAATA | 0.0762
CTCAGTCC | -0.195
GGGCCTCA | -0.0568
CGTGCGGA | 0.3
ACGGCAAG | 0.369
CGTTTATA | 0.331
AACTGCCC | -0.192
ACATGTAT | 0.0569
GGCGGCAA | 0.286

Sequence | PBM E-score
AGGCCGCA | 0.162
AACCGCAC | 0.0401
ACCAGAGC | -0.0074
CCACTGGA | -0.241
AGCGTGCG | 0.237
CCCTGTCG | 0.0867
AGGGCACG | 0.302
AAGCGCCG | 0.465
CATAGGGC | 0.152
AAACGGAG | 0.18
CATGCGGC | 0.459
CCGGCAGC | -0.063
GGCACCAA | 0.393
CGCGGCAA | 0.424
CAGCACGA | -0.0106
AGCCGTAT | 0.435
AGACGGGG | -0.154
AGGCGCCA | 0.353
CAAACGGG | 0.175
CCTCTCTA | -0.212
ACCCGTTC | 0.0622
CAGCGATG | -0.0761
AAGCCGAA | 0.116
CCGCCGAA | 0.216
CAAGGCGG | 0.101

Sequence | PBM E-score
GTTAAGAA | 0.0825
CGAGGCCA | -0.178
CGCCAACG | 0.0633
AAAGGCGC | 0.402
ATCCGTGA | 0.00902
GGAAAAAA | 0.149
ATCACTAA | 0.0331
ACACGGAT | 0.315
CCCAACCC | -0.174
GGCACGAC | 0.208
ACGCCGAC | 0.204
GTGCGGCA | 0.469
GGGGCCCC | -0.2
CGTGCGAC | 0.0732
AGCCGCGC | 0.424
ATAAAGGG | 0.0416
ACAAGCGT | -0.135
ACGGCGGC | 0.445
TATCGTCA | -0.0796
ACGAGGAT | -0.102
AAAGGTAC | -0.00049
CTTCAAGC | 0.0107
GTGCCTCA | 0.365
CGTACGGC | 0.482
CTTGGTTC | 0.197

Sequence | PBM E-score
GGAGTACA | -0.00077
ATTCAAAC | 0.11
CCTCGCAG | -0.0486
ACGCCGTA | 0.471
GCGGCCGC | 0.373
CGGCGTCA | 0.399
CGGCATCC | 0.353
GCTCAACA | 0.00726
AAGCCGCG | 0.418
TGGGACAA | -0.23
CGCGCGCA | 0.272
ACCCGTGA | -0.0351
GCAAGGCC | 0.151
GCTTGAAC | 0.111
ACGGCATG | 0.422
GCGCGGGA | 0.163
ACACGAAA | 0.0839
AGCGCCAA | -0.059
AAACGGCC | 0.368
AAAACGGA | 0.201
AGTTCAAT | -0.0607
CGAGGCTC | 0.131
CTGCGGCA | 0.422
CGGCACCA | 0.462
TACTGCGA | -0.159

Sequence | PBM E-score
GACCGTAC | -0.0763
GAAACGCC | 0.289
ACCAGGGT | -0.398
ATGGCGCC | 0.34
TCGAGGCA | 0.195
ACTAAAGT | -0.0712
AATCGCCT | 0.302
TGCAGGCA | -0.105
ATCGGCAA | 0.106
CATTGCCA | -0.0509
ATATGCCA | 0.153
GCAGTGCA | -0.0796
CAAAGCCC | -0.0858
ACGGCTAG | 0.235
AATAAATG | 0.219
ATGCGGTG | -0.103
GGCGCGCA | 0.318
CCAAACTA | -0.0843
GTTTATTA | 0.0702
CTCGGCTA | 0.0804
ATGGATTA | -0.0582
CCTGGCCG | -0.105
AGGCGAAC | 0.145
GGGCTCTA | -0.0132
CGATAGAC | 0.00428

Sequence | PBM E-score
CTGGAGTC | -0.362
AGTTGGGA | -0.114
TCGCGACA | -0.0531
AAACGCCC | 0.231
AGGCGGCG | 0.391
ACTGCGGG | -0.153
CGCGGCCG | 0.321
GGGCATAA | 0.0801
GCCGCGAC | 0.282
CGTAAGGA | -0.0941
TATAGAGA | 0.0248
AACGGCAT | 0.451
CCGCGCCC | 0.279
GAGTAGAC | 0.0184
TCCGTTCA | 0.0192
CACAAGCA | -0.0847
AGGCCAAT | -0.152
GCAGGCGC | 0.148
GGGCAAAA | 0.142
ATGGCGCG | 0.196
ATCGGCAG | -0.00845
GCATTGGC | -0.0163
